An excerpt weighted towards active compounds, which were near 13% of everything screened.
Marburg entry inh – inhibitors of Marburg virus binding or cell entry | Marburg virus pseudotyped entry inhibition, cell reporter | Potency, µM (doses to about 37.8 µM), inactives show top-dose activity change, negative = inhibition, usual class: inhibitors | 1.8% of 300,000 active | AID 540276; calls by dose curve; tested in HEK293 cells; also: potency is read from the fitted curve at half-maximal effect; % is scaled to controls: 0 for no effect and ±100 for the full control effect
Shiga inhibitor – inhibitors of Shiga toxin in Vero cells | Vero cells, Shiga toxin protein synthesis inhibition reporter | inhibition, % at 38.7 µM | 9.2% of 290,000 active | AID 2315; in the data active = inhibition mostly above about 28%, no sharp cut-off; inactive = mostly below about 43%; also: 0% is about no effect
FMDV antiviral – foot and mouth disease virus antiviral activity; FMDV antiviral cell-based qHTS; Potency, µM (series often up to 57.9 µM), without a hit: at the highest dose activity change, negative = inhibition, usual class: inhibitors; 1.2% of 410,000 active; AID 1159524; calls by dose curve; tested in HEK293T cells; also: read-out not given here; potency is read from the fitted curve at half-maximal effect; % is scaled to controls: 0 for no effect and ±100 for the full control effect; nearly all actives have a fitted effect of over 45% in size
Cycloheximide cs – affects cycloheximide protein synthesis inhibition readout, counter-screen; cell reporter, cycloheximide protein synthesis inhibition counterscreen; max response, %; 12% of 300,000 active; in the data active = max response mostly above about 13%, no sharp cut-off; inactive = mostly below about 14%; also: read at 38.3 µM for the half of the compounds with a filed dose; 0% is about no effect
Lassa entry inh – Lassa virus entry inhibition; Potency, µM (doses to about 37.9 µM), for the others: at the top dose activity change, negative = inhibition, actives largely listed as inhibitors; Lassa virus pseudotype entry inhibition, cell reporter; 1.2% of 300,000 active; calls by dose curve; tested in HEK293 cells; also: potency is read from the fitted curve at half-maximal effect; % is scaled to controls: 0 for no effect and ±100 for the full control effect; nearly all actives have a fitted effect of over 50% in size
HCV inh – blocks hepatitis C virus | AID 651820 | Potency, µM (series often up to 41.8 µM), inactives show at the top dose activity change, negative = inhibition, hits mostly inhibitors | Huh7.5.1 HCVcc-Cre infection, luciferase reporter, 44 h | 3.4% of 340,000 active; active = well fitted inhibition curve with a large enough effect; inconclusive = small, poorly fitted or top-dose-only effect, or another doubt; inactive = no such curve, though single readings can be large or run the other way; also: potency is read from the fitted curve at half-maximal effect; % is scaled to controls: 0 for no effect and ±100 for the full control effect
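Infectious HCVcc-Cre (~0.5 moi) was added to cells just after compound, with cells seeded 4 h earlier at 1,000 per well. Luciferase activity after 44 h culture reported infection; substrate was incubated 15 min at room temperature before reading.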
An asterisk follows results filed as active; ? = inconclusive; / = no result shown; + = active, no number; ! = repeats disagree; [ ] = dose if it differs, or a comment.

SMILES	Marburg entry inh	Shiga inhibitor	FMDV antiviral	Cycloheximide cs	Lassa entry inh	HCV inh
COc1cccc(N/C(SC)=C(/C#N)C(N)=O)c1	?	24	-16%	10	?	-12%
COc1ccc(C2CC(c3cccs3)=NN2C(=O)CSc2nc3ccccc3o2)cc1 (centres undefined)	-36%	14	-11%	7	-12%	-6%
CN1CCN(C(=O)CN2C(=O)NC(C)(c3ccc4ccccc4c3)C2=O)CC1 (centres undefined)	-2%	/	-14%	/	2%	-16%
COc1ccc(NC(=O)c2cccc(N3C(=O)C4C5C=CC(C5)C4C3=O)c2)cc1Cl (centres undefined)	12%[46.1 µM]	14	?	-1	-27%	10µM*
CCN1CCN(CCCNC(=O)c2ccc(/C=C3/Sc4ccccc4N(Cc4ccccc4F)C3=O)cc2)CC1	/	-11	-19%	-9	/	11µM*
CN(Cc1cccs1)C(=O)Cc1csc(-c2ccccc2)n1	/	69*	65%	47*	/	-5%
COc1ccc(-c2ccc(C3C(C#N)=C(N)Oc4n[nH]c(C)c43)o2)cc1 (centres undefined)	16%	20	9%	23*	-7%	-16%
CCOc1ccccc1NC(=O)c1ccc(CN2CCc3ccccc3C2)cc1	3%	-10	-11%	-4	3%	?
COc1ccc(Nc2nc(-c3cccs3)cs2)c(OC)c1	11%	106*	49%	46*	27%	10µM*
CN(C)/C=C(\C#N)c1nc2ccccc2[nH]1	23%	26	/	13	14%	0%
COc1ccc(C=C(C(=O)c2ccccc2)C(=O)c2ccccc2)cc1	/	/	6%	/	/	/
CN(CCCC(=O)O)S(=O)(=O)c1ccc2c(c1)C(=O)c1cc(S(=O)(=O)N(C)CCCC(=O)O)ccc1-2	/	/	-1%	-2	/	16%
Cc1ccc(C(=O)Nc2cccc(-c3cnc4ccccc4n3)c2)cc1	-6%	-3	/	12	-13%	-29%
O=C(Nc1ccc2c(c1)OCCO2)c1ccc(Br)o1	?	91*	5%	42*	?	-29%
COc1ccc2[nH]c3c(c2c1)CCN1C(=O)C(CC(=O)NCc2ccc(OC)c(OC)c2)C[C@H](C(=O)N2CCCCC2)[C@@]31CCc1ccccc1 (some centres undefined)	/	/	-27%	/	/	10µM*
COc1ccc(-c2nn(-c3ccc(C)cc3)c3c2cnc2ccc(C)cc23)cc1OC	-11%[46.1 µM]	/	-7%	/	-13%[46.1 µM]	/
O=C(Nc1ccccc1Cl)c1ccc(-n2cccn2)c([N+](=O)[O-])c1	-12%[46.1 µM]	42*	8%	16	1%	-21%
CNC(=S)Nc1ccc(C(N)=O)cc1	-1%[46.1 µM]	16	-1%	3	1%	7%
Cc1ccc(C(=O)NC(=S)c2c(C)cc3ccccn23)cc1	/	/	28%	/	/	/
CC1CCN(C(=O)CSc2nnc(N)s2)CC1	2%[46.1 µM]	20	9%	11	24%[46.1 µM]	15%
Cc1cc(F)ccc1NC(=O)C1CCCN(S(=O)(=O)c2ccc3c(c2)CCCC(=O)N3)C1 (centres undefined)	/	/	-30%	/	5%[46.1 µM]	/
Cn1cccc1/C=C1\SC(=O)N(c2ccccc2)C1=O	1%	63*	20%	52*	-11%	?
CC(=O)Nc1ccc(NC(=O)C2CCN(S(=O)(=O)c3cccc4nonc34)CC2)cc1	-5%	25	/	5	3%	4%
COc1ccc2c(c1)-c1nc(/N=C/c3ccc(O)c(OC)c3)sc1CC2	?	-6	2%	9	5%	11µM*
S=C(Nc1ccc(Cl)c(Cl)c1)NC1CCCCC1	?	+	19%	56*	-19%	?
O=C(Nc1ccccc1N1CCOCC1)c1cccc2c(Br)cccc12	/	8	-4%	9	/	5.6µM*
CCOc1ccc(N/C=C/C(=O)c2ccc(OC)cc2)cc1	19%[46.1 µM]	132*	-1%	20*	-17%[46.1 µM]	-5%
COc1ccc(C(=O)CSc2nnn(-c3cccc(NC(C)=O)c3)n2)cc1	-12%[46.1 µM]	73*	-5%	52*	-2%	-28%

Bioassay records from PubChem.
